Compounds with a hit are over-represented: about 18% of the library has one in this group of screens.
IL-1B inflam inh = inhibitors of inflammasome signaling (IL-1 beta secretion); THP-1 LPS/ATP IL-1B secretion, AlphaLISA, 16 h; stronger effect = lower value; activity change, % at 57.5 µM; 360,000 compounds, 4.7% hits; in the data active = activity change below about -50%; inconclusive = mostly about -30% to -49%; also: % is scaled to controls: 0 for no effect and ±100 for the full control effect
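THP-1 cells pretreated 1 hr with compounds (up to 57.5 uM final), then stimulated with LPS (250 ng/mL final) plus ATP (1.25 mM final); secreted IL-1B measured by AlphaLISA after 16 hr, decreased signal indicating inhibition.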
DT40 TDP1 CPT = growth inhibition of DT40 Tdp1-/-;hTDP1 cells with camptothecin (screen for TDP1 inhibitors) | chicken DT40 Tdp1-/-;hTDP1 cells + 20 nM CPT, ATP luminescence, 48 h | Potency, µM (titrated, usually from 46.2 µM), inactives show at the highest dose activity change, negative = growth inhibition, actives largely listed as inhibitors | 420,000 compounds, 12% hits | AID 686979; also: potency is read from the fitted curve at half-maximal effect; % is scaled to controls: 0 for no effect and ±100 for the full control effect; nearly all actives have a fitted effect of over 55% in size
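Chicken DT40 Tdp1-/- cells complemented with human TDP1, 400 cells/well, exposed to compounds plus 20 nM camptothecin for at least 48 h at 37 C; viability read as ATP content by CellTiter-Glo luminescence.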
TDP1 block = inhibitors of human tyrosyl-DNA phosphodiesterase TDP1 | Q9NUW8 | recombinant TDP1, AlphaScreen DNA substrate cleavage | Potency, µM (doses to about 130 µM), without a hit: at the highest dose activity change, negative = inhibition, actives largely listed as inhibitors | 350,000 compounds, 0.28% hits; also: potency is read from the fitted curve at half-maximal effect; % is scaled to controls: 0 for no effect and ±100 for the full control effect; nearly all actives have a fitted effect of over 40% in size
Target sequence (Q9NUW8 whole entry, looked up): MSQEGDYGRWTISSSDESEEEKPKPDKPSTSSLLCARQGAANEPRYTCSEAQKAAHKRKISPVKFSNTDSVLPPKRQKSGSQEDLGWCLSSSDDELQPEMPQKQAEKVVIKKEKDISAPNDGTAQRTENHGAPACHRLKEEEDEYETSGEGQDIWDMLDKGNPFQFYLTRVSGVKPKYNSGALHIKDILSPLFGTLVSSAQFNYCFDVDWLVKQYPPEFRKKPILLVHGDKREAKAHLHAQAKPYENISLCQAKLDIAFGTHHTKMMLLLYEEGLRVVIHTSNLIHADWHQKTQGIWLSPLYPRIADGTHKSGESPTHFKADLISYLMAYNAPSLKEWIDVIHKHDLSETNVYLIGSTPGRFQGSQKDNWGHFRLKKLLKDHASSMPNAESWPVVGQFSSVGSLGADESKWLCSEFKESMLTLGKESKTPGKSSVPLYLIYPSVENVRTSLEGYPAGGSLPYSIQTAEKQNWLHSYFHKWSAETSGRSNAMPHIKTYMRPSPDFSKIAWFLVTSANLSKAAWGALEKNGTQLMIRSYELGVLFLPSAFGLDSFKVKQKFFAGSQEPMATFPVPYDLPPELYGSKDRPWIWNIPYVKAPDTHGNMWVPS
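Recombinant E. coli-expressed Tdp1 (1 nM) preincubated with compound 15 min at RT, then 5'-biotin/3'-phosphotyrosine-FITC DNA substrate (15 nM) added for 5 min. AlphaScreen beads (10 ug/ml) added, 10 min RT; tyrosine-FITC cleavage read as signal loss.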
TDP1 cell noCPT = qHTS for Inhibitors of human tyrosyl-DNA phosphodiesterase 1 (TDP1): qHTS in cells in absence of CPT | DT40 Tdp1-/- hTDP1 cells, no CPT, ATP luminescence, 48 h | Potency, µM (doses to about 46.2 µM), inactives show at the top dose activity change, negative = growth inhibition, hits mostly inhibitors | 420,000 compounds, 15% hits; also: potency is read from the fitted curve at half-maximal effect; % is scaled to controls: 0 for no effect and ±100 for the full control effect; nearly all actives have a fitted effect of over 55% in size
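Seeded 400 DT40-hTDP1 cells/well (vehicle DMSO, no 20 nM CPT); pinned compounds; ≥48 hr at 37 °C; CellTiter-Glo luminescence as viability measure.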
HepG2 viability = counter-screen for TGF-b inhibitors: cytotoxicity in HepG2 cells; HepG2 CAGA-GFP viability, ATP luminescence, 18 h; Potency, µM (doses to about 46.1 µM), inactives show at the top dose activity change, negative = cytotoxicity, hits mostly cytotoxic; 410,000 compounds, 0.76% hits; AID 588856; also: potency is read from the fitted curve at half-maximal effect
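HepG2 CAGA-GFP cells (1000/well, DMEM with 1% FBS) received compound, then TGF-beta at 500 pg/mL final, and were incubated 18 hours at 37 degrees C. Viability was read by CellTiter-Glo luminescence. Media-only wells were set as complete cell-killing and DMSO as no toxicity.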
TGFb inhibitor = TGF-b pathway inhibition | Potency, µM (doses to about 46.1 µM), for inactives: at the highest dose activity, negative = inhibition, usual class: inhibitors | 410,000 compounds, 1.2% hits | HepG2 CAGA-GFP TGF-b/SMAD3 reporter, GFP fluorescence, 18 h; TGF-beta stimulated, 500 pg/mL final; also: potency is read from the fitted curve at half-maximal effect; % is scaled to controls: 0 for no effect and ±100 for the full control effect; nearly all actives have a fitted effect of over 65% in size
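TGF-beta reporter screen: HEPG2 CAGA-GFP, 1% FBS, 500 pg/mL TGF-beta final, 18 h; per-cell GFP summed per well; curves fitted and categorized by class.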
* = called active by the depositor; ? = inconclusive; nt = no result given; [ ] = another dose, or the depositor's remark. Unless noted, calls follow the shape of the dose curve; as a rule, active = well fitted curve in the direction sought with a large enough effect; inconclusive = small, poorly fitted or top-dose-only effect, or another doubt; inactive = no such curve, though single readings can be large; an effect the other way counts as inactive or inconclusive.

SMILES | IL-1B inflam inh | DT40 TDP1 CPT | TDP1 block | TDP1 cell noCPT | HepG2 viability | TGFb inhibitor
CCN1C(=O)[C@H]2[C@H]3[C@H](O)[C@H](O)C/C(=N/OC/C=C(\C)CCC=C(C)C)[C@H]3CC[C@@H]2C1=O | nt | nt | 8%[21 µM] | nt | nt | nt
Cc1ccc(SCCN2CCC(NC(=O)OCc3ccccc3)CCC2=O)cc1 (stereo not drawn) | 3 | ? | nt | 18µM* | -12% | 0%
O=C(Nc1ccc(F)cc1)C1(S(=O)(=O)c2ccc(Cl)cc2)CC1 | -1 | 1% | 1% | -9% | -10% | 13%
CC(=O)Nc1ccc(Nc2nc(C(F)(F)F)nc3c2nnn3Cc2ccccc2Cl)cc1 | -2 | 4% | 1% | -18% | -6% | -11%
COc1ccc(C2C=C(c3ccc(Cl)cc3)Nc3nc(-c4ccc(Cl)cc4)nn32)cc1 (stereo not drawn) | nt | 8.2µM* | nt | 4.6µM* | -11% | 4%
COC(=O)C1(C)CCCC2(C)c3cc(OC)ccc3C(=O)C(Br)C12 (stereo not drawn) | -23 | 12µM* | nt | 6.5µM* | -84% | ?
O=C1C=C(c2ccc3c(c2)OCCO3)C[C@@H](c2ccc(F)cc2)C1 | -1 | ? | -1% | ? | 1% | -4%
O=C(CSC1=NCCN1)C1COc2ccccc2O1 (stereo not drawn) | -13 | 18µM* | -4% | ? | 2% | 2%
COc1ccc(NC(=S)N(CCCN2CCN(C)CC2)Cc2cccs2)cc1 | -2 | 6% | 2% | -5% | -11% | 12%
COc1cc(NC(=O)C2CC(=O)N(CCc3ccc(F)cc3)C2)cc(OC)c1OC (stereo not drawn) | -6 | 13% | 3% | -13% | -7% | -21%
CCN(CC)CCn1c2c(c(SCC(=O)Nc3ccc(C(C)C)cc3)nc1=O)CCCC2 | -50* | ? | 5% | ? | -4% | 31%
CN(C)c1ccc(-c2ccnc3c2CC(C)(C(=O)NCC2CCOCC2)O3)cc1 (stereo not drawn) | 0 | 16µM* | nt | 13µM* | 3% | 2%
O=C(CCCCn1c(=O)c2ccccc2n(CC(=O)Nc2ccc(F)cc2F)c1=O)NCc1ccccc1Cl | nt | -10% | 4% | -19% | -4% | 7%
O=C(C1=C[C@@H](c2csc3ccccc23)C[C@@H](OCc2ccc(CO)cc2)O1)N1CCN(Cc2ccccc2)CC1 | -60* | ? | 4% | ? | -19% | ?
COc1ccc(NC(=S)NCCSc2ccc(C)cc2)c(OC)c1 | ? | ? | nt | ? | -31% | -11%
CCN(CC)S(=O)(=O)c1cc(NC(=S)NC(=O)C2CCCC2)ccc1C | -18 | 23µM* | 0% | 18µM* | -21% | ?
COc1ccc(CCC(=O)Nc2nc3ccccc3[nH]2)cc1OC | 4 | -2% | 3% | 2% | -2% | ?
COc1ccc(O)c(-c2cc(-c3cccs3)[nH]n2)c1 | 0 | 15µM* | 11% | ? | -9% | -18%
CCC1=C(NCc2ccccc2)COC1=O | 21 | -7% | nt | -18% | 6% | 7%
CCN(c1ccccc1)S(=O)(=O)c1ccc2[nH]cc(C(=O)NC3CCCCC3)c(=O)c2c1 | nt | ? | 4% | 15µM* | -101% | 7.9µM*
CC(C)(O)C#Cc1cccc(-c2nc(C(=O)NCCCN3CCOCC3)cc3c2[C@H](CCO)N(S(=O)C(C)(C)C)C3)c1 (stereo partly drawn) | -9 | -13% | nt | -5% | -55% | -27%

Bioassay records deposited in PubChem by National Center for Advancing Translational Sciences (NCATS).
